# The source made the active and inactive calls. Rule for the calls: active = hit-call score of the fitted dose curve at least 0.9, where 1 is the maximum; inactive = score below 0.9.
# Test: APR_HepG2_CellCycleArrest_24hr: Apredica 24-hour HepG2 Assay for Cell Cycle Arrest (AID 2282905)
# Details: imaging, actives raise or lower the signal
# Summary of the method: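 Readout: Hoechst 33342 nuclear DNA content by high-content fluorescent imaging, six images/well, 20x. Human HepG2 liver cells, 24 hr compound exposure, 0.39–200 uM, final DMSO 0.5% v/v. Gain or loss fitted relative to DMSO baseline.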
Compound,outcome,AC50
O=[N+]([O-])c1ccc(Oc2ccc(Cl)cc2Cl)cc1,inactive,
Cn1cc(-c2ccccc2)c(=O)c(-c2cccc(C(F)(F)F)c2)c1,,57.4 µM (active)
CN(C)c1ccccc1,inactive,
Oc1ccccc1Cl,inactive,
C=CCc1ccc2c(c1)OCO2,inactive,
CCCCCCCCCCCCCN1CC(C)OC(C)C1 (stereo unspecified),inactive,
Nc1cc(Cl)cc(C(=O)O)c1Cl,inactive,
Nc1ccc(Cl)cc1N,,0.162 µM (active)
CC(C)N(Cc1ccccc1)C(=O)C(C)(C)C,inactive,
ClCCOCCCl,inactive,
CO[C@@H]1[C@H](OC(=O)NC(=O)CCl)CC[C@]2(CO2)[C@H]1[C@@]1(C)O[C@@H]1CC=C(C)C,inactive,
CCOc1cccc(C2(N3CCN(c4ccccc4)CC3)CCC(C)CC2)c1 (stereo unspecified),inactive,
CCC12COCN1COC2,,45.1 µM (active)
CS(=O)(=O)NC(=O)c1cc(Oc2ccc(C(F)(F)F)cc2Cl)ccc1[N+](=O)[O-],inactive,
ClC1=C(Cl)C2(Cl)C3C(Cl)C=CC3C1(Cl)C2(Cl)Cl (stereo unspecified),,40.9 µM (active)
Cc1ccc([N+](=O)[O-])cc1,inactive,
O=C(N[C@H](c1ccccc1)[C@@H]1CN2CCC1CC2)c1c(Cl)ccc(C(F)(F)F)c1Cl,,60.8 µM (active)
CCCCOC(=O)c1ccccc1C(=O)OCc1ccccc1,inactive,
O=C1CCCO1,inactive,
c1ccc(N=Nc2ccccc2)cc1,,63.1 µM (active)
CN(C)[C@@H]1C(=O)C(C(N)=O)=C(O)[C@@]2(O)C(=O)C3=C(O)c4c(O)cccc4[C@@](C)(O)[C@H]3C[C@@H]12,inactive,

# Reference: PubChem BioAssay (EPA / NIEHS)
